In PubChem BioAssay AID1259313 (Sanford-Burnham Center for Chemical Genomics, 2017):
In all, about 340,000 compounds went through this assay and about 8,500 (2.5%) were called active.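 Rule for the calls: active = melting temperature shift of at least 10% of the positive control shift, at one fixed dose; inactive = the rest.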 The full list was thinned out, with actives kept by preference.

test system: Glutamate receptor ionotropic, NMDA 3A (GRIN3A) ligand-binding domain; experiment: NR3A LBD thermal stabilization by compounds – biophysical, differential scanning fluorimetry, uHTS, primary screen (AID 1259313); conditions: at 25 µM, stronger effect = higher value, 0% = protein alone, 100% = glycine-bound protein

Compound	Tm shift relative to glycine control
CCNc1nc(N)nc(-c2cc(Cl)ccc2OC)n1	1.29% (inactive)
CC(C)OC(=O)c1ccc(COc2ccc3ccc(=O)oc3c2)o1	1.19% (inactive)
CC(=NNC(=O)c1ccc2nc[nH]c2c1)c1ccc(Br)cc1	-13% (inactive)
CSc1ncccc1C(=O)Nc1cccc(S(=O)(=O)N2CCOCC2)c1	2.41% (inactive)
O=C(CSc1ccc(-c2ccco2)nn1)Nc1cccc(F)c1	-2.4% (inactive)
CCOC(=O)N1CCN(C(=O)COc2ccc(Br)cc2)CC1	10.1% (active)
Cc1ccc(N(CC(=O)Nc2cc(C)cc(C)c2)S(=O)(=O)c2cccc3nonc23)cc1	-1.49% (inactive)
O=C(O)c1cccc(NC(=O)c2cc(-c3cccc(Cl)c3)nc3ccccc23)c1	-12.1% (inactive)
CCc1cccc(NC(=O)CCNS(=O)(=O)c2cccc3nonc23)c1	-1.5% (inactive)
CC(NC(=O)COC(=O)c1cc(=O)[nH]c2ccccc12)c1ccccc1 (stereo unspecified)	-1% (inactive)
CCCn1c(N)c(N(CCOC)C(=O)C2CCCC2)c(=O)[nH]c1=O	0.34% (inactive)
CCCCCCC(O)(CCN1CCCCC1)c1ccccc1 (stereo unspecified)	-3.65% (inactive)
COc1cc(C(C)=O)ccc1OC(=O)CN1C(=O)c2ccccc2C1=O	-1.44% (inactive)
O=C(O)CC(Cc1ccccc1)C(=O)Nc1ccc([N+](=O)[O-])cc1 (stereo unspecified)	-4.38% (inactive)
O=C(NCCNc1ccc([N+](=O)[O-])cc1Cl)c1ccccc1F	-1.3% (inactive)
Cc1cc([N+](=O)[O-])c(NC2CCCCC2)c([N+](=O)[O-])c1	1.28% (inactive)
Cc1ccc(NC(=O)c2cnc(SCC(=O)NCC3CCCO3)n(C)c2=O)cc1 (stereo unspecified)	-0.94% (inactive)
CCOC(=O)[C@H]1[C@H]2COc3ccc(OC)cc3[C@@H]2N2C(=O)c3ccc(F)cc3NC(=O)[C@@]12C	-0.63% (inactive)
O=S(=O)(c1ccc(Cl)cc1)N1CCCN(c2ccc(C(F)(F)F)cn2)CC1	-4.38% (inactive)
Cc1nc(C)c(-c2nnc(-c3cccc(S(=O)(=O)N(C)C)c3)o2)cc1C(=O)NN	4.67% (inactive)
COc1cccc(NS(=O)(=O)c2ccc(-c3coc(C)n3)cc2)c1	-0.18% (inactive)
O=C(Cc1cccs1)Nc1ccc([N+](=O)[O-])cc1	0.1% (inactive)
COc1cc(C(=S)NC2CCCCC2)ccc1O	-5.68% (inactive)

Compound	Tm shift relative to glycine control
COc1ccc2[nH]cc(CCN3C(=O)c4ccc(C(=O)O)cc4C3=O)c2c1	-2.98% (inactive)
Cc1cc(Cl)c(S(=O)(=O)N(C)C)cc1OCC(N)=O	10.2% (active)
CN(C)C(=O)CCC(=O)N1CCCCC1C(=O)Nc1ccc(Oc2ccccc2F)cc1 (stereo unspecified)	-0.77% (inactive)
CC(C)(C)OC(=O)N1CCC(C(=O)NNC(=O)c2ccc(Cl)cc2Cl)CC1	-2.13% (inactive)
FC(F)(F)c1cccc(-c2cc3ccccc3nc2N2CCCC2)c1	-0.24% (inactive)
O=C(NC1(C(F)(F)F)NC(=O)N(C2CCCCC2)C1=O)c1ccco1 (stereo unspecified)	1.55% (inactive)
S=C(NCc1ccc(Cl)cc1)NC12CC3CC(CC(C3)C1)C2	15.2% (active)
COc1ccc(CCNC2=C(Cl)C(=O)N(Cc3ccccc3)C2=O)cc1OC	2.81% (inactive)
OCCNc1nc(Nc2ccc(Cl)c(Cl)c2)nc2ccccc12	15.3% (active)
Cc1ccc(N2C(=O)C(CC(=O)Nc3cccc(F)c3)N(CCc3ccncc3)C2=O)cc1 (stereo unspecified)	0.4% (inactive)
CCCCNS(=O)(=O)c1ccc2nc(SCC(=O)Nc3cc(C)cc(C)c3)[nH]c2c1	23.7% (active)
c1ccc(-c2ccc3c(c2)NC(C2Nc4cc(-c5ccccc5)ccc4O2)O3)cc1 (stereo unspecified)	0.36% (inactive)
CCN1C(=O)[C@H]2[C@@H](c3ccc(-c4ccc(F)cc4)cc3)N[C@@](Cc3ccccc3)(C(=O)OC)[C@H]2C1=O	1.35% (inactive)
Cc1ccc(NN=C2C(=O)OC(C)(C)OC2=O)c(C)c1	-1.21% (inactive)
O=C(Cn1cnc2c(OCc3ccccc3)ncnc21)NCc1nc2ccccc2[nH]1	-0.08% (inactive)
C=C1c2cccc(OC)c2O[C@H](C(=O)OCC)[C@@H]1CCCCCC	19.5% (active)
O=C(Nc1ccc(Cl)cc1)/C(=C1\CCCN1)[N+](=O)[O-]	-1.33% (inactive)
COc1ccc(CNC(=O)COc2cccnc2[N+](=O)[O-])cc1	1.77% (inactive)
Cn1c(=O)[nH]c(=O)c2c1nc(CN1CCN(c3ccccc3F)CC1)n2CCc1ccccc1	-1.61% (inactive)
C#CCNC(=O)C1=C[C@@H](c2ccccc2)[C@H](CCCO)[C@@H](OCC)O1	-1.23% (inactive)
O=C(CCN1C(=O)C2CCCCC2C1=O)Nc1ccc(OC(F)F)cc1 (stereo unspecified)	2.89% (inactive)
C[C@@H]1NC(=O)c2cc([N+](=O)[O-])cc(F)c2NCCC[C@@H](C(N)=O)NC(=O)[C@H](CC(N)=O)NC1=O	1.79% (inactive)
O=C(NCc1ccccc1Cl)C1CCCN1S(=O)(=O)c1ccc(F)cc1 (stereo unspecified)	2.13% (inactive)

Compound	Tm shift relative to glycine control
CCOc1ccc(CN2CCN(CCCc3ccccc3)C(CCO)C2)cc1 (stereo unspecified)	0.91% (inactive)
CC(C)(C)c1ccc(SCCc2ccncc2)cc1	0.08% (inactive)
O=C1CCCC2=C1C(c1ccccc1)n1c(s/c(=C/c3cccc(F)c3)c1=O)=N2 (stereo unspecified)	2.84% (inactive)
CCN1CCN(c2nc(Nc3cccc(F)c3)nc(N)c2[N+](=O)[O-])CC1	0.95% (inactive)
O=C1C=C(NCCNc2c(F)c(F)c(CO)c(F)c2F)CCC1	-8.05% (inactive)
CCc1ccc(CNC(=O)C2CCN(c3nnc(C)c4c(C)n(-c5ccc(C)cc5)nc34)CC2)cc1	-2.58% (inactive)
O=C(CC(NS(=O)(=O)c1ccc(Cl)cc1)c1ccco1)NC1CCCC1 (stereo unspecified)	-0.32% (inactive)
O=C(/C=C/c1ccc([N+](=O)[O-])o1)NNC(=O)c1ccc(F)cc1	-1.3% (inactive)
CCOc1ccccc1Oc1cn[nH]c1-c1ccc(OC)cc1O	-4.92% (inactive)
CC(C)(C)n1ncc2c(=O)n(Cc3c(Cl)cccc3Br)cnc21	-3.98% (inactive)
C/C(CC(=O)NC(C)(C)C)=N\NC(=O)c1ccco1	-2.4% (inactive)
Cc1ccc(S(=O)(=O)c2ccc(Cl)cc2)cc1S(=O)(=O)NC(C(=O)O)C(C)C (stereo unspecified)	-2.2% (inactive)
Oc1ccc(-c2nc3ccccc3nc2-c2ccc(O)cc2O)c(O)c1	-6.22% (inactive)
CN(CC(=O)Nc1ccc(Cl)cc1)CC(=O)Nc1cccc2ccccc12	-7.6% (inactive)
CCn1nc(C)c(/C=N/NC(=O)Cc2ccc(Cl)cc2)c1C	1.94% (inactive)
CCCOc1ccc(NC(=O)CC2C(=O)N(C)C(=S)N2Cc2ccc3c(c2)OCO3)cc1 (stereo unspecified)	23.2% (active)
Cc1ccc(C(=O)NC2CCCC(C)C2C)cc1S(=O)(=O)N1CCCCC1 (stereo unspecified)	20.8% (active)
O=C1c2ccccc2C(O)N1Cc1ccccc1Cl (stereo unspecified)	12.8% (active)
O=C(COc1ccc([N+](=O)[O-])cc1)Nc1cccc(C(=O)Nc2ccccc2C(=O)O)c1	10.6% (active)
COc1ccc(C2OCC3(CO2)SC(=O)NC3=O)cc1OC (stereo unspecified)	-1.38% (inactive)
Cc1cccc(OCc2nnc(SCn3nnc4ccccc4c3=O)o2)c1	-0.61% (inactive)
COc1ccc2c(c1)OC(O)(C(F)(F)C(F)F)CC2=O (stereo unspecified)	-0.91% (inactive)
COc1cc2ccccc2cc1C(=O)Nc1ccc(NC(=O)c2cccs2)cc1	28.6% (active)

Compound	Tm shift relative to glycine control
CC12CCC(C(=O)N(NC(=O)c3ccccc3O)C1=O)C2(C)C (stereo unspecified)	2.74% (inactive)
CCCC(C)n1[nH]c(=O)c2c(C)cc(C)nc21 (stereo unspecified)	-2.91% (inactive)
Cc1nc(COc2cc3oc(=O)cc(C)c3cc2Cl)cs1	-0.26% (inactive)
CC(C)=CCCC1(C)C=Cc2c(ccc3c2[nH]c2cc(O)c(C)cc23)O1 (stereo unspecified)	22.5% (active)
COC(=O)c1ccc(NC(=O)c2ccco2)cc1	21.7% (active)
Cc1ccc(NC(=O)CSCC(=O)Nc2sccc2C#N)cc1	-2.55% (inactive)
CCOC(=O)NC(=O)CSc1nnc(SCCC(=O)O)s1	-2.83% (inactive)
COc1ccc(/C=N/Nc2ccccc2C(=O)O)cc1	-10.2% (inactive)
CCC(=O)c1cn(CCOc2ccccc2OC)c2ccccc12	2.85% (inactive)
CCC(C)(C)NC(=O)/C=C/c1cc(OC)c(OC)c(S(=O)(=O)N2CCc3ccccc32)c1	0.08% (inactive)
CCOC(=O)N1CCN(S(=O)(=O)c2ccc(C(=O)Nc3ccc(F)cc3F)cc2)CC1	-2.71% (inactive)
O=C(Nc1ccc2oc(-c3ccccc3F)nc2c1)c1ccco1	-4.92% (inactive)
COC(=O)[C@]1(Cc2ccccc2)N[C@H](CN(C)S(=O)(=O)c2ccc(F)cc2)[C@@H]2C(=O)N(Cc3ccccc3)C(=O)[C@@H]21	0.82% (inactive)
O=C(N/N=C/c1cccc(O)c1)c1cc2c(ccc3ccccc32)o1	25.4% (active)
COc1ccccc1Cn1c(C)nnc1-c1cnn(C)c1N	1% (inactive)
Cc1cc(N2C(=O)c3ccc(C(=O)NCc4ccccc4)cc3C2=O)no1	-0.54% (inactive)
Cc1cccc(NC(=O)C(C)N2C(=O)C3C4CC(C(Br)C4Br)C3C2=O)c1 (stereo unspecified)	13.7% (active)
O=c1c2ccccc2nc2n1C(CSc1ccc(F)cc1)CN2 (stereo unspecified)	-3.8% (inactive)
CCN(c1ccccc1)S(=O)(=O)c1cccc(C(=O)NCc2ccccc2CN2CCOCC2)c1	2.34% (inactive)
O=C(CSc1ccc(-c2ccccn2)nn1)Nc1ccccc1	-2.4% (inactive)
COc1cc(NC(=O)Nc2ccc(C)cc2)cc([N+](=O)[O-])c1	32.9% (active)
O=C(NCc1ccccn1)Nc1ccc(Cl)cc1	-1.47% (inactive)
